Assay [1] can be described thus: qHTS assay for cell viability of HEK293 cells (AID 743288; active = well fitted curve in the direction sought with a large enough effect; an effect the other way counts as inactive or inconclusive; also: % is scaled to controls: 0 for no effect and ±100 for the full control effect; nearly all actives have a fitted effect of over 50% in size). The settings on record: ATP luminescence (CellTiter-Glo), 18 h, stronger effect = lower value. Put shortly: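 Luminescent ATP quantitation served as the viability read-out. Cells (parental HEK293, 2,000/well) received compounds after at least 5 h at 37 C and were exposed for 18 h before a 30 min room-temperature reagent step.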
On the technique in general: qHTS replaces the single test concentration by a dilution series.

Assay [2] can be described thus: qHTS assay for cell viability of the p53RE-bla HCT-116 cell line (AID 743292; active = well fitted curve in the direction sought with a large enough effect; an effect the other way counts as inactive or inconclusive; also: % is scaled to controls: 0 for no effect and ±100 for the full control effect; nearly all actives have a fitted effect of over 55% in size). As to conditions: p53RE-bla HCT-116 viability, ATP luminescence, 16 h; series mostly up to 95 µM. A digest of the protocol: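 CellSensor p53RE-bla HCT-116 cells (4,000/well) pre-incubated 5 h at 37 C, then exposed to compounds in DMSO for 16 h at 37 C. Viability read as ATP content by CellTiter-Glo luminescence after 30 min at room temperature.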

A short description of assay [3]: qHTS profiling of the MIPE4 collection as inhibitors of Plasmodium falciparum (3D7) proliferation (AID 743344).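 Also: scaled between DMSO vehicle wells and 0.29 µM artemisinin as full inhibition.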 As to conditions: P. falciparum 3D7 in erythrocytes, SYBR Green DNA fluorescence, 72 h; at 28.5 µM (top of the series) unless noted. A digest of the protocol: (§1)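 Erythrocytes infected with P. falciparum (0.3% parasitemia, 2.5% hematocrit) incubated with compounds 72 h at 37 C, 5% CO2. Lysis with saponin/Triton buffer containing SYBR Green I, overnight at room temperature in the dark; DNA fluorescence (485/535 nm) normalised to 0.29 uM artemisinin and DMSO.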

A short description of assay [4]: qHTS profiling of the MIPE4 collection as inhibitors of Plasmodium falciparum (DD2) proliferation (AID 743345). The settings on record: P. falciparum Dd2 in erythrocytes, SYBR Green DNA, 72 h; at 28.5 µM (top of the series) unless noted. A digest of the protocol: as §1
A short description of assay [5]: qHTS profiling of the MIPE4 collection as inhibitors of Plasmodium falciparum (DD2) proliferation (Rep 2) (AID 743346). As to conditions: P. falciparum Dd2 in erythrocytes, SYBR Green DNA, 72 h; at 28.5 µM (top of the series) unless noted. Put shortly:
as §1

The nature of assay [6]: qHTS profiling for inhibitors of Plasmodium falciparum (3D7) proliferation (AID 743322).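 Also: infected erythrocytes exposed to compound for 72 h before lysis; 100% = DMSO vehicle wells and 0% = 0.29 µM artemisinin.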 As to conditions: P. falciparum 3D7 proliferation; at 28.7 µM (top of the series). Put shortly: as §1
The nature of assay [7]: qHTS profiling for inhibitors of Plasmodium falciparum (DD2) proliferation (AID 743323). The settings on record: lower = more inhibition; at 28.7 µM (top of the series). A digest of the protocol:
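1536-well qHTS; infected RBCs 0.3% parasitemia/2.5% Hct final; cpd 72 h 37 C 5% CO2; lysis buffer + SYBR Green I, o/n RT dark; FI 485/535; norm. to 0.29 uM artemisinin and DMSO, plate-stack corrected.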

Assay [8] is described as follows: qHTS profiling for inhibitors of Plasmodium falciparum (HB3) proliferation (AID 743324; active = well fitted curve in the direction sought with a large enough effect; an effect the other way counts as inactive or inconclusive;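 also: 100% = DMSO vehicle wells and 0% = artemisinin-treated control wells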). As to conditions: Plasmodium falciparum HB3 blood-stage proliferation; at 28.7 µM (top of the series). A digest of the protocol: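 P. falciparum HB3 grown in erythrocytes (0.3% parasitemia, 2.5% hematocrit final) with compound for 72 h at 37 C, 5% CO2. Parasite DNA detected by SYBR Green after saponin/triton lysis overnight; normalized to 0.29 uM artemisinin and DMSO.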

Assay [9] can be described thus: qHTS profiling of the MIPE4 collection as inhibitors of Plasmodium falciparum (HB3) proliferation (AID 743347).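 Also: plate controls were DMSO vehicle wells for no effect and artemisinin wells for full effect.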 The settings on record: P. falciparum HB3 in erythrocytes, SYBR Green DNA, 72 h; at 28.5 µM (top of the series) unless noted. A digest of the protocol:
as §1

Assay [10] in a line: qHTS Assay for Identifying Gametocytocidal Compounds (AID 743244; active = well fitted curve in the direction sought with a large enough effect; an effect the other way counts as inactive or inconclusive;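 also: % is scaled to controls: 0 for no effect and ±100 for the full control effect; actives lower the fluorescent signal which means gametocytes are killed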). The settings on record: P. falciparum 3D7 stage III-V gametocytes, alamarBlue, 72 h; max response: stronger effect = lower value. A digest of the protocol:
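Stage III–V gametocytes of P. falciparum 3D7 were seeded at 20,000 cells/well onto pre-dispensed compounds. After 72 h, 37 °C, 5% CO2, alamarBlue was added for another 24 h.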

Records with an inconclusive call do not appear. Calls of active or inactive are those of the source. Unless noted, no rule for the calls is given here. Starred links: 1 amine or outer side, 2 acyl side, 3 side chain; linkers in the order of their positions; H or OH if unused. Positions of bridges follow the written chain, without caps; N, C: chain ends. Non-standard residues stand in square brackets, D forms with d. Residues, ends and D or L forms follow the SMILES beside them. Chains are numbered I, II in the order given. Actinocin(9to1) = Cc1c2oc3c(C)ccc(C(=O)[*:1])c3nc-2c(C(=O)[*:2])c(N)c1=O; NMeV = CN[CH](C(=O)O)C(C)C; Sar = CNCC(=O)O

`O=C1c2cccc(O)c2C(=O)c2c(O)cc(CO)cc21`: the max response in assay [1] is -3.37% (inactive). Moreover, in [2], the result was inactive.
Compound `CCc1ccc(C(=O)Nc2cc(CN3CCN(C)CC3)cc(C(F)(F)F)c2)cc1C#Cc1cnc2ccnn2c1` showed a parasite growth, % of DMSO control in assay [3] of 5.7%. In addition, the parasite growth remaining, % of DMSO control (lower = more inhibition) in assay [4] worked out at 6.73%. In assay [5], the parasite growth, % of control (lower = inhibition) is 10.5%.
Compound `COc1cc(N2CCC(C(N)=O)CC2)ccc1Nc1nc(N)c(Cl)c(Nc2ccccc2S(=O)(=O)C(C)C)n1` yielded a parasite growth, % of DMSO control in assay [3] of 38.7%. This compound also returned a parasite growth remaining, % of DMSO control (lower = more inhibition) in [4] of 37.8%.
Regarding `Cc1c2oc3c(C)ccc(C(=O)NC4C(=O)NC(C(C)C)C(=O)N5CCCC5C(=O)N(C)CC(=O)N(C)C(C(C)C)C(=O)OC4C)c3nc-2c(C(=O)NC2C(=O)NC(C(C)C)C(=O)N3CCCC3C(=O)N(C)CC(=O)N(C)C(C(C)C)C(=O)OC2C)c(N)c1=O` (stereo not given) (I: TVP[Sar][NMeV] / II: TVP[Sar][NMeV]; ester I:1-I:C, II:1-II:C; linker I:N-II:N via Actinocin(9to1); configuration not given here), the remaining parasite growth % (stronger effect = lower value) in assay [6] is -4%. Further, the activity, percent of control in assay [7] was -2.06%. Also, the remaining proliferation (% of control), lower = more inhibition in assay [8] was -1.93%. This compound gave a parasite growth, % of DMSO control in [3] of 3.86%. This compound showed a parasite growth remaining, % of DMSO control (lower = more inhibition) in assay [4] of 3.9%. The parasite growth, % of control (lower = inhibition) in assay [5] turned out to be 15.2%. This compound showed a growth, % of control in [9] of 2.3%.
As for `COc1ccc2cc([S+]([O-])Cc3ncc(C)c(OC)c3C)nc2c1`, the max response in assay [10] was 2.05% (inactive). Further, in assay [3], the parasite growth, % of DMSO control was 32.2%. Also, the parasite growth remaining, % of DMSO control (lower = more inhibition) in assay [4] was 87.1%.
As to `O=C(O)CCCCC(CCSCc1ccccc1)SCc1ccccc1` (stereo not given), the remaining parasite growth % (stronger effect = lower value) in [6] stood at 84%. The activity, percent of control in assay [7] came to 84%. Moreover, the remaining proliferation (% of control), lower = more inhibition in assay [8] turned out to be 70.4%. Further, the parasite growth, % of DMSO control in assay [3] is 76.2%. The compound further came in with a parasite growth remaining, % of DMSO control (lower = more inhibition) in [4] of 96.3%. Further, the parasite growth, % of control (lower = inhibition) in assay [5] was determined as 61.5%. Also, in assay [9], the growth, % of control stood at 63.9%.
Consider `CCc1cc(C(C)=NOCc2ccc(C3CCCCC3)c(C(F)(F)F)c2)ccc1CN1CC(C(=O)O)C1`, for which, in [3], the parasite growth, % of DMSO control was determined as 6.45%.
Take `CCCCCCCCCCCCCCCC(=O)OC[C@@H](NC(=O)C(Cl)Cl)[C@H](O)c1ccc([N+](=O)[O-])cc1`: the max response in [10] was 5.04% (inactive). In [3], this compound showed a parasite growth, % of DMSO control of 101%. This compound also yielded a parasite growth remaining, % of DMSO control (lower = more inhibition) in assay [4] of 95.4%. Besides, in assay [5], the parasite growth, % of control (lower = inhibition) came out at 135%. The compound also displayed a growth, % of control in assay [9] of 112%.

Source of the values: PubChem BioAssay (NCATS).
